Measurements as given in PubChem BioAssay AID1159580 (chemical genetic matrix, 2015).
Hit rate of the full screen: of about 5,500 compounds, about 2,000 (36%) were called active. Roughly 18% stayed inconclusive and do not appear here. Rule as the data show it: active = normalized growth mostly below about 0.91 (no sharp cut-off); inconclusive = no clear call, values can overlap the other calls; inactive = mostly above about 0.92. This is one part of the list.

Assay: chemical genetic growth profiling, strain panel (AID 1159580);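 also: tested at 20 µM; growth read once vehicle control cultures reached saturation at 30 °C; 1 = growth at the plate median or of vehicle wells; lower values mean less growth of the strain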
Settings: S. cerevisiae deletion strains, growth OD
[1] = locus YAR019C, strain CDC15, stronger effect = lower value
[2] = locus YBL105C, strain PKC1, stronger effect = lower value
[3] = locus YBR135W, strain CKS1, stronger effect = lower value
[4] = locus YBR136W, strain MEC1, stronger effect = lower value
[5] = locus YBR160W, strain CDC28, stronger effect = lower value
[6] = locus YDL017W, strain CDC7, stronger effect = lower value
[7] = locus YDL028C, strain MPS1, stronger effect = lower value
[8] = locus YDL101C, strain DUN1, stronger effect = lower value
[9] = locus YDL108W, strain KIN28, stronger effect = lower value
[10] = locus YDL132W, strain cdc53, stronger effect = lower value
[11] = locus YDL214C, strain PRR2, stronger effect = lower value
[12] = locus YDR052C, strain DBF4, stronger effect = lower value
[13] = locus YDR054C, strain cdc34, stronger effect = lower value
[14] = locus YDR226W, strain ADK1, stronger effect = lower value
[15] = locus YDR477W, strain SNF1, stronger effect = lower value
[16] = locus YER123W, strain YCK3, stronger effect = lower value
[17] = locus YER133W, strain GLC7, stronger effect = lower value
[18] = locus YFL009W, strain cdc4, stronger effect = lower value
[19] = locus YFL029C, strain CAK1, stronger effect = lower value
[20] = locus YFR003C, strain YPI1, stronger effect = lower value
[21] = locus YFR019W, strain FAB1, stronger effect = lower value
[22] = locus YFR028C, strain CDC14, stronger effect = lower value
[23] = locus YGR040W, strain KSS1, stronger effect = lower value
[24] = locus YGR052W, strain FMP48, stronger effect = lower value
[25] = locus YGR092W, strain DBF2, stronger effect = lower value
[26] = locus YHR030C, strain SLT2, stronger effect = lower value
[27] = locus YHR079C, strain IRE1, stronger effect = lower value
[28] = locus YHR082C, strain KSP1, stronger effect = lower value
[29] = locus YHR205W, strain SCH9, stronger effect = lower value
[30] = locus YIL147C, strain SLN1, stronger effect = lower value
[31] = locus YJL095W, strain BCK1, stronger effect = lower value
[32] = locus YJL128C, strain PBS2, stronger effect = lower value
[33] = locus YJL157C, strain FAR1, stronger effect = lower value
[34] = locus YJR016C, strain ILV3, stronger effect = lower value
[35] = locus YJR066W, strain TOR1 (second series), stronger effect = lower value
[36] = locus YJR066W, strain TOR1, stronger effect = lower value
[37] = locus YKL048C, strain ELM1, stronger effect = lower value
[38] = locus YKL067W, strain YNK1, stronger effect = lower value
[39] = locus YKL101W, strain HSL1, stronger effect = lower value
[40] = locus YKL193C, strain SDS22, stronger effect = lower value
[41] = locus YKL203C, strain TOR2, stronger effect = lower value
[42] = locus YLR113W, strain HOG1, stronger effect = lower value
[43] = locus YLR133W, strain CKI1, stronger effect = lower value
[44] = locus YLR403W, strain SFP1, stronger effect = lower value
[45] = locus YML070W, strain DAK1, stronger effect = lower value
[46] = locus YMR001C, strain CDC5, stronger effect = lower value
[47] = locus YMR205C, strain PFK2 (second series), stronger effect = lower value
[48] = locus YMR277W, strain FCP1, stronger effect = lower value
[49] = locus YNL006W, strain LST8, stronger effect = lower value
[50] = locus YNL020C, strain ARK1, stronger effect = lower value
[51] = locus YNL161W, strain CBK1, stronger effect = lower value
[52] = locus YNL183C, strain NPR1, stronger effect = lower value
[53] = locus YNL207W, strain RIO2, stronger effect = lower value
[54] = locus YNL222W, strain SSU72, stronger effect = lower value
[55] = locus YNL307C, strain MCK1 (second series), stronger effect = lower value
[56] = locus YOL078W, strain AVO1, stronger effect = lower value
[57] = locus YOL136C, strain PFK27, stronger effect = lower value
[58] = locus YOR061W, strain CKA2, stronger effect = lower value
[59] = locus YOR119C, strain RIO1, stronger effect = lower value
[60] = locus YOR231W, strain MKK1, stronger effect = lower value
[61] = locus YOR329C, strain SCD5, stronger effect = lower value
[62] = locus YPL031C, strain PHO85, stronger effect = lower value
[63] = locus YPL153C, strain RAD53, stronger effect = lower value
[64] = locus YPL204W, strain HRR25, stronger effect = lower value
[65] = locus YPL209C, strain IPL1, stronger effect = lower value
[66] = locus YPL256C, strain CLN2, stronger effect = lower value
[67] = locus YPR025C, strain CCL1, stronger effect = lower value
[68] = locus YPR106W, strain ISR1, stronger effect = lower value
[69] = locus YPR111W, strain DBF20, stronger effect = lower value
[70] = strain NNK1, stronger effect = lower value
[71] = strain TSCII, stronger effect = lower value

Measured: normalized growth

O=C(NCc1ccncc1)c1ccc(-n2cccn2)cc1
inactive: [1] 0.989 | [2] 0.984 | [3] 0.982 | [4] 0.982 | [5] 0.984 | [6] 0.992 | [7] 0.983 | [8] 0.982 | [9] 0.982 | [10] 0.984 | [11] 0.972 | [12] 0.987 | [13] 0.988 | [14] 0.983 | [15] 0.972 | [16] 0.941 | [17] 0.969 | [18] 0.981 | [19] 0.988 | [20] 0.98 | [21] 0.962 | [22] 0.979 | [23] 0.96 | [24] 1 | [25] 0.985 | [26] 1.11 | [27] 1.1 | [28] 1.05 | [29] 0.985 | [30] 0.982 | [31] 0.981 | [32] 0.953 | [33] 0.973 | [34] 0.984 | [35] 0.971 | [36] 1.09 | [37] 0.959 | [38] 0.972 | [39] 0.962 | [40] 0.976 | [41] 1.03 | [43] 0.955 | [44] 0.99 | [45] 0.954 | [46] 0.984 | [47] 0.973 | [48] 0.978 | [49] 0.993 | [50] 0.974 | [51] 0.985 | [52] 1.02 | [53] 0.981 | [54] 0.982 | [55] 0.966 | [56] 0.981 | [57] 0.928 | [58] 0.965 | [59] 1.02 | [60] 0.95 | [61] 0.986 | [62] 0.964 | [63] 0.969 | [64] 0.935 | [65] 0.984 | [66] 1.02 | [67] 0.987 | [68] 0.982 | [69] 0.968 | [70] 0.984 | [71] 0.981
active: [42] 0.854

O=C(CCNNC(=O)c1ccncc1)NCc1ccccc1
inactive: locus YAL040C, strain CLN3, stronger effect = lower value 0.999 | locus YCL061C, strain MRC1 (second series), stronger effect = lower value 1 | locus YDR150W, strain NUM1, stronger effect = lower value 0.998 | locus YDR363W, strain ESC2, stronger effect = lower value 0.959 | locus YER002W, strain NOP16, stronger effect = lower value 0.994 | locus YGR229C, strain SMI1, stronger effect = lower value 0.986 | [26] 0.978 | [27] 0.975 | [31] 0.972 | [36] 0.961 | locus YJR075W, strain HOC1, stronger effect = lower value 0.994 | [42] 0.966 | locus YMR263W, strain SAP30, stronger effect = lower value 0.994 | locus YNL153C, strain GIM3, stronger effect = lower value 0.99 | locus YNL175C, strain NOP13, stronger effect = lower value 0.996 | [52] 0.931 | locus YNL197C, strain WHI3, stronger effect = lower value 0.993 | locus YNL224C, strain SQS1, stronger effect = lower value 0.998 | locus YOR083W, strain WHI5 (second series), stronger effect = lower value 1 | [60] 0.97 | locus YPL055C, strain LGE1, stronger effect = lower value 0.987 | locus YPL241C, strain CIN2, stronger effect = lower value 1 | [66] 0.974

O=C(Nc1ccc(N2CCOCC2)cc1)c1ccc(-n2cccn2)cc1
inactive: [1] 0.994 | [2] 0.982 | [3] 0.974 | [4] 0.979 | [5] 0.975 | [6] 0.983 | [7] 0.985 | [8] 0.981 | [9] 0.974 | [10] 0.973 | [11] 0.959 | [12] 0.985 | [13] 0.987 | [14] 0.982 | [15] 0.96 | [16] 0.915 | [17] 0.957 | [18] 0.988 | [19] 0.988 | [20] 0.988 | [21] 0.955 | [22] 0.977 | [23] 0.953 | [24] 1.01 | [25] 0.991 | [26] 1.13 | [27] 1.1 | [28] 1.07 | [29] 0.982 | [30] 0.972 | [31] 1 | [32] 0.95 | [33] 0.966 | [34] 0.986 | [35] 0.96 | [36] 1.1 | [37] 0.946 | [38] 0.954 | [39] 0.931 | [40] 0.981 | [41] 1.04 | [42] 0.9 | [43] 0.962 | [44] 0.984 | [45] 0.928 | [46] 0.983 | [47] 0.95 | [48] 0.985 | [49] 0.979 | [50] 0.96 | [51] 0.978 | [52] 1.03 | [53] 0.979 | [54] 0.977 | [55] 0.958 | [56] 0.972 | [57] 0.923 | [58] 0.952 | [59] 1.01 | [60] 0.949 | [61] 0.985 | [62] 0.962 | [63] 0.958 | [64] 0.924 | [65] 0.979 | [66] 1.02 | [67] 0.982 | [68] 0.976 | [69] 0.968 | [70] 0.977 | [71] 0.982
